Measurements reported in PubChem BioAssay AID1347076 (National Center for Advancing Translational Sciences (NCATS), 2019).
Out of some 400,000 compounds screened, about 13,000 (3.2%) were called active. Not shown: some 18% with an inconclusive outcome. Calls follow the shape of the dose curve; as a rule, active = well fitted cell-killing curve with a large enough effect; inconclusive = small, poorly fitted or top-dose-only effect, or effect the other way; inactive = flat fitted curve, though single readings scatter. The full list was thinned out, with actives kept by preference.

Assay: qHTS assay for MDR1-selective chemotherapeutics: Primary screen using the drug-selected MDR subline cells KB-V1; also: nearly all actives have a fitted effect of over 60% in size
Details: KB-V1 MDR cells viability, CellTiter-Glo, 72 h; series mostly up to 46.1 µM; activity change, negative = cytotoxicity: at the top concentration
Procedure, shortened: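 Readout: CellTiter-Glo luminescence, 10 min after addition. Cells: KB-V1 MDR subline, 72 h at 37 degrees C with compound. Analysis: corrected, normalized data fitted to concentration-effect curves.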
% is scaled to controls: 0 for no effect and ±100 for the full control effect; potency is read from the fitted curve at half-maximal effect.

| Structure (SMILES) | activity change, negative = cytotoxicity | Potency |
| --- | --- | --- |
| Cc1c(C(=O)Nc2ccccc2)sc2nc3n(c(=O)c12)CCCCC3 | 0% (inactive) | – |
| N#CCCN(C(=S)Nc1ccc(Cl)c(Cl)c1)C1CCCCC1 | -15% (inactive) | – |
| COc1ccc(C(C)(C)C)cc1NC(=O)CN(C)C1=NS(=O)(=O)c2ccccc21 | -22.1% (inactive) | – |
| O=c1cc(CN2CCCCCCC2)c2c(ccc3ccccc32)o1 | 0% (inactive) | – |
| Cc1ccccc1C#CC1=CC(=O)CC(C)(C)C1 | 20.2% (inactive) | – |
| OC[C@@H]1CN(Cc2ccc(F)cc2)C[C@H](n2cnc3c(NC4CCCC4)ncnc32)O1 | 0.456% (inactive) | – |
| CCCC(NCC(=O)Nc1ccccc1C(=O)NC1CC1)c1ccccc1 (stereo unspecified) | 0.208% (inactive) | – |
| C[C@H](CO)N1C[C@H](C)[C@H](CN(C)C(=O)c2ccncc2)OCc2ccccc2-c2c(n(C)c3ccccc23)C1=O | 0.888% (inactive) | – |
| CCCC(=O)N1CCC1(C)C(=O)Nc1ccc(-n2cncn2)cc1 (stereo unspecified) | 5.17% (inactive) | – |
| Cc1ccc(C)c(N2CCN(C(=O)CN3C(=O)COc4ccc(S(=O)(=O)N5CCCCCC5)cc43)CC2)c1 | -1.22% (inactive) | – |
| CNc1cnc(-c2cc(OC)c(OC)c(OC)c2)cn1 | 6.28% (inactive) | – |
| COc1cccc(Cn2cc(/C=N/NC(=O)c3cc(O)cc(O)c3)c3ccccc32)c1 | -23.7% (inactive) | – |
| CC1(C(=O)NCc2ccco2)Cc2c(-c3ccc4c(c3)OCO4)ccnc2O1 (stereo unspecified) | – | 2.59 µM (active) |
| O=C(NCc1nnnn1-c1ccc(Cl)cc1)c1ccc([N+](=O)[O-])o1 | -15.6% (inactive) | – |
| Cc1cc(C)cc(Nc2ncnc3onc(-c4ccc(F)cc4)c23)c1 | -3.6% (inactive) | – |
| COc1ccccc1N1CCN(C(=O)C2CCN(S(=O)(=O)c3c(C)noc3/C=C/c3ccc(C)cc3)CC2)CC1 | 0% (inactive) | – |
| CCOc1ccc(NC(=O)c2cnn(-c3ccccc3)c2-n2cccc2)cc1 | -13.3% (inactive) | – |
| Cc1ccc(S(=O)(=O)N2CCN(c3ncnc4ccccc34)CC2)cc1 | 0% (inactive) | – |
| NC(=O)Nc1ccc(/C=C/c2ccnc3ccccc23)cc1 | – | inactive |
| c1ccc(-c2nnc(SCc3nc4ccccc4[nH]3)o2)cc1 | – | 20.6 µM (active) |
| O=C(CSc1ncc(CO)n1Cc1ccc(Cl)cc1)NCc1ccc(F)cc1 | -6.64% (inactive) | – |
| OC(c1ccccc1)c1nc(/C=C/c2ccc(C(F)(F)F)cc2)cs1 (stereo unspecified) | 20.1% (inactive) | – |
| O=C1CC(c2ccccc2)CC2=C1C(c1ccco1)n1nc(C(F)(F)F)nc1N2 (stereo unspecified) | 0% (inactive) | – |
| COCCN(CCOC)S(=O)(=O)c1ccc(C(=O)Nc2nc3c(s2)CCc2ccccc2-3)cc1 | – | 8.2 µM (active) |

| Structure (SMILES) | activity change, negative = cytotoxicity | Potency |
| --- | --- | --- |
| CCC1=Nc2cc(C(=O)NCCN3CCCC3)ccc2Sc2ccc(C)cc21 | 3.17% (inactive) | – |
| CC(=O)C1=CCC(c2ccccc2)N(S(=O)(=O)c2ccc(C)cc2)C1 (stereo unspecified) | 4.38% (inactive) | – |
| COC(=O)c1ccccc1NS(=O)(=O)c1ccc2c(c1)CCCN2C(C)=O | 6.42% (inactive) | – |
| Cc1nn(Cc2ccc(Cl)cc2)c(Cl)c1/C=N/NC(=O)c1cccnc1 | 1.6% (inactive) | – |
| Cc1cc([N+](=O)[O-])ccc1NS(=O)(=O)c1ccccc1 | -13.9% (inactive) | – |
| Cn1c(=O)n(C)c2cc(S(=O)(=O)N3CCCc4ccccc43)ccc21 | – | 8.2 µM (active) |
| COc1ccc(-n2nnnc2-c2nc3ccccc3s2)cc1 | -7.27% (inactive) | – |
| CCCCn1nnnc1C(c1cccc(OC)c1OC)N1CCN(C/C=C/c2ccccc2)CC1 (stereo unspecified) | 14.1% (inactive) | – |
| CCCn1nc(C(=O)OCc2nc(N)nc(Nc3ccccc3C)n2)c2ccccc2c1=O | – | 20.6 µM (active) |
| Cc1nc(SCC(=O)N2CC(=O)Nc3ccccc32)c2c(C)c(C)sc2n1 | -23.9% (inactive) | – |
| Cc1cccc(N=C2NC(=O)/C(=C/c3cn(C)c4ccccc34)S2)c1 | – | 14.6 µM (active) |
| Cc1cccc(N(CC(O)CN(C)C)S(=O)(=O)c2ccccc2)c1 (stereo unspecified) | -14.7% (inactive) | – |
| O=c1[nH][nH]c2c1[C@H](c1ccc(Cl)cc1)O[C@H](CCc1ccccc1)C2 | 3.7% (inactive) | – |
| COC(=O)CCCCC1=CCC2C(=O)C=C(O)C2C1 (stereo unspecified) | 3.11% (inactive) | – |
| CCn1c(SCC(=O)Nc2ccc3c(c2)OCCO3)nc2c(c1=O)SC(C)C2 (stereo unspecified) | – | 4.11 µM (active) |
| O=C(NCc1ccccc1)C(=O)NCC(c1ccco1)S(=O)(=O)c1ccc(Cl)cc1 (stereo unspecified) | -23.4% (inactive) | – |
| Cc1cccc(N2CCN(C(=O)c3cnc(N4CCCC4)nc3C)CC2)c1C | 19.2% (inactive) | – |
| COc1ccc(-n2c(-c3ccc(Cl)cc3)n[nH]c2=S)c(OC)c1 | 4.94% (inactive) | – |
| Cc1ccccc1S(=O)(=O)NC(=O)C1(C)CCN1C(=O)Cc1ccc(Cl)cc1Cl (stereo unspecified) | 4.1% (inactive) | – |
| COc1ccc(C(=O)NC2CC2)cc1OC1CCN(Cc2cnn(C)c2)CC1 | 2.24% (inactive) | – |
| CC(=O)Nc1ccc2c3c(ccc([N+](=O)[O-])c13)CC2 | 27% (inactive) | – |
| CN(C)C(=O)c1cccc(-c2cnc3sc(NCc4ccc5c(c4)OCO5)nn23)c1 | -22.9% (inactive) | – |
| COc1ccc(C2CC(c3cccc(OC)c3)=NN2c2ccc(S(N)(=O)=O)cc2)cc1 (stereo unspecified) | 10.7% (inactive) | – |
| O=C(CCN1CCCCC1)Nc1ccc(F)c(F)c1 | -4.41% (inactive) | – |

| Structure (SMILES) | activity change, negative = cytotoxicity | Potency |
| --- | --- | --- |
| Cc1ccc(-c2nc(COC(=O)c3c(C)noc3C)cs2)cc1 | – | 23.1 µM (active) |
| CC(C)C(=O)N1CCN(c2nc(-c3ccccc3)c3c(c2C#N)CC(C)(C)OC3)CC1 | 15.4% (inactive) | – |
| CCC(=O)N1CCc2cc(S(=O)(=O)NC(CC(C)C)C(=O)NCCc3cccc(C)c3)ccc21 (stereo unspecified) | 4.3% (inactive) | – |
| CCCCn1c(SCC(=O)NCC2CCCO2)nc2ccc(N3CCOCC3)cc2c1=O (stereo unspecified) | – | 3.66 µM (active) |
| CCOc1ccc(N(CC)S(=O)(=O)N2CCCC(C(=O)Nc3ccc(C(C)=O)cc3)C2)cc1 (stereo unspecified) | -22.2% (inactive) | – |
| Cc1nc(/N=C(\N)NC(=O)NC2CCCCC2)nc2ccccc12 | – | 5.17 µM (active) |
| Cc1ccc(-c2nc3c(C)cc(Br)cn3c2Cc2ccccc2)cc1 | -18.7% (inactive) | – |
| O=C(NCc1cccnc1)c1cccnc1Sc1ccc(Cl)cc1 | – | 18.4 µM (active) |
| NS(=O)(=O)c1ccc(CNC(=O)c2cc(S(=O)(=O)N3CCOCC3)ccc2N2CCCC2)cc1 | 8% (inactive) | – |
| CC(=O)c1ccc(Nc2nc(C(N)c3ccccc3)cs2)cc1 (stereo unspecified) | -0.67% (inactive) | – |
| CC1C(=O)N(Cc2cn(Cc3ccco3)nn2)CCS(=O)(=O)N1Cc1ccc(-c2cccc(CO)c2)cc1 (stereo unspecified) | -6.01% (inactive) | – |
| CC1(C(=O)O)CCN1C(=O)/C=C/c1ccccc1 (stereo unspecified) | 3.25% (inactive) | – |
| CCN(CC)S(=O)(=O)c1ccc(OC)c(NC(=O)CCc2c(C)noc2C)c1 | -7.82% (inactive) | – |
| Cc1cccc(C(=O)Nc2ccccc2N2CCN(c3ccc(F)cc3)CC2)c1 | -30.1% (inactive) | – |
| CCNC(=O)C1(C)CCCN(C(=O)c2ccc3ccccc3n2)C1 (stereo unspecified) | 5.07% (inactive) | – |
| CC(C)(O)C#Cc1ccc(CN2CCC(CO)(CCc3ccccc3)CC2)cc1 | -12.5% (inactive) | – |
| Cn1c(=O)n(C)c2cc(/C=N/NC(=O)c3cccc(Br)c3)ccc21 | -0.491% (inactive) | – |
| COC(=O)C1=CN(c2c(C)cc(C)cc2C)C(N)=C(C#N)C1c1cccc(F)c1 (stereo unspecified) | -19.9% (inactive) | – |
| CCC1(C)Cc2c(sc3nc4n(c(=O)c23)CCCS4)CO1 (stereo unspecified) | 0% (inactive) | – |
| O=C(c1c(F)cccc1F)N1CCN(S(=O)(=O)c2ccc3c(c2)OCCO3)CC1 | 0% (inactive) | – |
| O=C(NCCN1CCOCC1)C1CCN(S(=O)(=O)c2ccccc2)CC1 | 1.81% (inactive) | – |
| O=C(Nc1cccc(S(=O)(=O)NC2=NCCC2)c1)c1ccc(F)cc1F | -4.99% (inactive) | – |
| O=C1c2ccccc2C(=O)c2c1cccc2N1CCN(C/C=C/c2ccccc2)CC1 | -4.28% (inactive) | – |
| CCOc1ccc(CNC(=O)c2ccc3c(c2)nnn3C2CCCC2)cc1 | 5.56% (inactive) | – |

| Structure (SMILES) | activity change, negative = cytotoxicity | Potency |
| --- | --- | --- |
| CCCNC(=O)C1CC(=O)N(c2ccc(OCc3ccccc3)cc2)C1 (stereo unspecified) | -19.5% (inactive) | – |
| Cc1ccc(S(=O)(=O)NC2CCCCCC2)cc1 | – | 20.6 µM (active) |
| Cc1nn(CC(=O)NCc2ccccn2)c(C)c1[N+](=O)[O-] | 19.4% (inactive) | – |
| OCCNc1ncnc2oc(-c3ccco3)c(-c3ccco3)c12 | -18.6% (inactive) | – |
| Cc1ccc(C)c(S(=O)(=O)N2CCN(c3ncnc4sccc34)CC2)c1 | – | 7.31 µM (active) |
| CCCNC(=O)CSc1nc(Cc2ccccc2)nc2ccccc12 | -19.6% (inactive) | – |
| COc1cccc(NCCC(=O)c2cccc([N+](=O)[O-])c2)c1 | 0% (inactive) | – |
| COc1ccc(S(=O)(=O)Nc2cc3c(C(=O)OC(C)C)c(C)oc3c3ccccc23)cc1 | – | 5.17 µM (active) |
| COc1ccc(C2C(=O)N(C3CCCCC3)CC(=O)N2Cc2ccccc2Cl)cc1OC (stereo unspecified) | -16% (inactive) | – |
| O=C1c2ccccc2NC(c2ccc(-c3cccc(Cl)c3)o2)N1O (stereo unspecified) | – | 4.61 µM (active) |
| Fc1ccc(-c2nn(-c3ccccc3Cl)c3c2cnc2ccccc23)cc1 | -20.6% (inactive) | – |
| Cn1c(=O)c2c(-c3ccccc3Br)n(Cc3ccccc3)cc2n(C)c1=O | 8.21% (inactive) | – |
| C=CCn1c(SCC(=O)NCCCO)nc2sc3c(c2c1=O)CCC3 | -0.705% (inactive) | – |
| O=C1NC[C@@H](CCCCN2CCN(CCc3ccc(O)cc3)C(=O)C2=O)N(CC2CCCCC2)C1=O | -1.26% (inactive) | – |
| COc1ccccc1CCNC(=O)c1cnccn1 | – | 16.4 µM (active) |
| Nc1ccc(/C=C/c2ccnc3ccccc23)c([N+](=O)[O-])c1 | -13.2% (inactive) | – |
| COc1ccc(S(=O)(=O)N2CCN(C(=O)NC3CCCCC3)CC2)cc1 | 2.42% (inactive) | – |
| CNC(=O)C[C@H]1C(=O)N(Cc2ccccc2)C[C@@H]1CSC | 1.19% (inactive) | – |
| C[C@H]1CN([C@@H](C)CO)C(=O)CCCn2cc(nn2)CO[C@@H]1CN(C)S(=O)(=O)c1ccccc1C#N | -13.8% (inactive) | – |
| COc1ccc(C(=O)N2CC3(C)CC2CC(C)(C)C3)cc1OC (stereo unspecified) | – | 23.1 µM (active) |
| Cc1ccc(NC(=O)Cn2sc3ccccc3c2=O)cc1 | -4.65% (inactive) | – |
| CC12CCC(C(=O)N(NC(=O)c3ccccc3O)C1=O)C2(C)C (stereo unspecified) | – | 3.26 µM (active) |
| C[C@@H]1CN([C@@H](C)CO)C(=O)c2cc(NS(C)(=O)=O)ccc2O[C@@H](C)CCCCO[C@H]1CN(C)C(=O)Nc1ccc2c(c1)OCO2 | 15.5% (inactive) | – |
| C=CCn1c2ccccc2c2nnc(SC(CC)C(=O)Nc3nc(C)c(C(=O)OCC)s3)nc21 (stereo unspecified) | – | 2.31 µM (active) |
